# PubChem BioAssay AID488857 (Sanford-Burnham Center for Chemical Genomics, 2010)
# Hit rate of the full screen: of about 1,400 compounds, about 560 (40%) were called active. So high a share suggests a set chosen from earlier hits. The list shows a part of the results. Values without a mark were called inactive.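 Rule for the calls: active = mean inhibition over duplicate tests at 10 µM above 50%; inactive = the rest.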
# Test: ASC/caspase-1 reporter retest in S. cerevisiae at one dose, specificity check for NALP1 project (AID 488857)
# Details: S. cerevisiae ASC/Caspase-1, beta-galactosidase luminescence, 24 h; at 10 µM; hits give high values
row,SMILES,inhibition
1,CN1CCN(S(=O)(=O)c2ccc(NC(=S)NC(=O)C(C)(C)C)cc2)CC1,31.6%
2,CCSc1nnc(NC(=O)c2ccccc2)s1,85.4% (active)
3,O=C(Nc1ccon1)c1cc2ccccc2oc1=O,30.9%
4,COc1ccc(N(C)C2=NS(=O)(=O)c3ccccc32)cc1,29.7%
5,COc1ccc(N2C(=O)C(Cl)=C(Nc3c(C)n(C)n(-c4ccccc4)c3=O)C2=O)cc1,29.6%
6,CCCCOc1ccc(C(=O)CCN2CCCCC2)cc1,32.5%
7,COc1cccc(CNC(=O)CSc2ccc(-c3ccncc3)nn2)c1,27.2%
8,CCCc1cc(C(=O)Nc2cccc(Cl)c2)no1,81.6% (active)
9,Cc1ccc(Cn2nnnc2CN2CCC(c3nc4ccc(Cl)cc4[nH]3)CC2)cc1,31.4%
10,Nc1nc(-c2ccc(Oc3ccccc3)cc2)cs1,99.7% (active)
11,Cc1cccc(NC2=C(Cl)C(=O)OC2NC(=O)c2ccccc2)c1 (stereo not given),23.1%
12,COc1ccc(OCCCC(=O)NCCc2ccccc2)cc1,51.9% (active)
13,N/C(Cc1ccc(Cl)cc1)=N\OC(=O)C1CCCCC1,47.5%
14,Cc1nc(NC(=O)/C=C/c2ccccc2)n[nH]1,48.2%
15,O=C(c1cnn2ccccc12)N1CCc2ccccc21,57.4% (active)
16,CCCCN(C)CCC(=O)Nc1ccc(Cl)cc1,39.2%
17,O=c1c(Br)c(N2CCCC2)cnn1-c1ccccc1,64.9% (active)
18,Cc1ccc(Nc2nc(N)c([N+](=O)[O-])c(NCc3ccco3)n2)cc1C,60.8% (active)
19,Cn1c(=O)n(CCCOc2ccc(Cl)cc2)c2ccccc21,46.1%
20,O=C(Nc1nc2ccccc2s1)C1c2ccccc2Oc2ccccc21,39.3%
21,CN(C)c1ccc(N=C/C=C2/N(C)c3ccccc3C2(C)C)cc1,56.5% (active)
22,Clc1ccc2oc3c(Cl)ncnc3c2c1,29.9%
23,COc1ccc(S(=O)(=O)N2CCOC2CNC(=O)C(=O)NCCCN2CCOCC2)cc1C (stereo not given),28.6%
24,Cc1cc(=O)n2ccccc2c1C#N,15.6%

row,SMILES,inhibition
1,Cc1ccc(OC(=S)Nc2ccc(O)cc2)cc1,88.4% (active)
2,Cc1ccc(N2C(=O)c3ccc(C(=O)O)cc3C2=O)cc1C,37.3%
3,Cc1ccc(/C=N/Nc2ccnc3cc(Cl)ccc23)c(C)c1,55% (active)
4,CC[n+]1c(/C=C/c2ccc(N(C)C)cc2)ccc2ccccc21,96.5% (active)
5,O=C(COC(=O)CCSc1ccccc1)NCc1ccccc1Cl,29.2%
6,Cc1cccc(C)c1NC(=O)CSc1nc2ccccc2c(=O)[nH]1,34.6%
7,CCOC(=O)c1c(O)c2cc(Cl)ccc2n(CC)c1=O,40.3%
8,O=S(=O)(Nc1cc(Sc2cccc3cccnc23)c(O)c2ccccc12)c1ccc(F)cc1,90.7% (active)
9,CN(Cc1ccccc1)c1ncnc2c1cnn2-c1ccccc1,66.2% (active)
10,CCCCCCCCNC(C)C(O)c1ccc(SC(C)C)cc1 (stereo not given),38.9%
11,COc1ccc(CNCCSc2nnnn2C)cc1OC,40.2%
12,O=C(CC1Sc2ncnn2C1=O)Nc1ccc(Br)cc1 (stereo not given),33.6%
13,O=C(O)/C=C/C(=O)OC1CC2CCC1C2 (stereo not given),23.1%
14,COC(=O)c1cc(=O)n(-c2ccc(F)cc2)c(=Nc2ccc(F)cc2)s1,39.8%
15,O=P(CCCCCCCCCP(=O)(c1ccccc1)c1ccccc1)(c1ccccc1)c1ccccc1,47.2%
16,Cc1cc(C)c([C@@H]2C[C@H]3CN(C4CCCC4)C(=O)[C@]34CCCN24)c(-n2cccn2)c1,36.2%
17,COC(=O)CCn1nnc(-c2ccc(C(C)C)cc2)n1,41.2%
18,O=C1CC(c2ccccc2Cl)CC(O)=C1C=Nc1ccccc1 (stereo not given),61.9% (active)
19,Clc1cccc(OCCN2CCN(CCOc3cccc(Cl)c3)CC2)c1,65.6% (active)
20,CCCC(CCC)c1nc2ccncc2[nH]1,39.7%
21,CCC(=O)N(Cc1cc2c(C)ccc(C)c2[nH]c1=O)C1CCCCC1,36.8%
22,Cc1cc(C)c(S(=O)(=O)Nc2ccc(OCC(=O)O)cc2)c(C)c1,29.1%
23,Cn1nc(-c2ccccc2)c(-c2nc(-c3ccc(Cl)cc3)no2)c1Cl,33.6%
24,O=[N+]([O-])c1ccc(-n2nnnc2-c2ccccc2)cc1,19.9%

row,SMILES,inhibition
1,COc1cc(/C=C(\NC(C)=O)C(=O)Nc2cccc(O)c2)ccc1OC(C)=O,42%
2,Cc1ccc(-n2c(Cl)c(Cl)nc(Cl)c2=O)cc1,100% (active)
3,O=C(CCl)Nc1cc(-c2ccccc2)nn1-c1ccccc1,78.5% (active)
4,c1csc(C2Nc3ccccc3-c3nc4ccccc4n32)c1 (stereo not given),64.8% (active)
5,Brc1ccc2c(c1)OCCOCCOc1cc(Br)ccc1OCCOCCOCCO2,64.6% (active)
6,O=C(O)CC1NC(=S)N(c2ccccc2)C1=O (stereo not given),31.6%
7,CCCCCOc1ccc(Cn2ccnc2)cc1[N+](=O)[O-],64% (active)
8,CNC(CC(=O)c1ccc([N+](=O)[O-])cc1)C(Cl)(Cl)Cl (stereo not given),69.4% (active)
9,COc1cccc(C2c3c(-c4ccccc4O)n[nH]c3C(=O)N2Cc2ccco2)c1 (stereo not given),47.1%
10,CCOC(=O)c1c(/N=C/c2cc(OC)cc([N+](=O)[O-])c2O)sc(C)c1C,65.7% (active)
11,Cc1ccc(NC(=O)N(C2CCCCC2)C(C)c2cccnc2)cc1C (stereo not given),48.4%
12,Cc1ccc(C(C[N+](=O)[O-])c2c(C)[nH]n(-c3ccccc3)c2=O)cc1 (stereo not given),82.5% (active)
13,Cc1noc2ncc(C(=O)c3cc(F)ccc3O)cc12,27.6%
14,COc1ccccc1C(=O)Nc1ccc(OCc2nnc3c4ccccc4c(C)nn23)cc1,45.4%
15,Cc1ccccc1OCCCSc1nc2ccccc2[nH]1,75% (active)
16,COc1ccccc1-c1nnc2sc(COc3ccc(Cl)cc3)nn12,56.9% (active)
17,CCOC(=O)C[N+](CC)(CC)CC#Cc1ccccc1,5.45%
18,Cc1cccc(/C=C/C(=O)c2ccc(NC3=NCCCS3)cc2)c1,60.4% (active)
19,COC(=O)c1ccc(Oc2ccc(S(=O)(=O)N3CCCCC3)cc2N)cc1,97.8% (active)
20,CCCCCCCCCCOC(=O)Cn1c(COc2ccc(Cl)cc2)[n+](C)c2ccccc21,29.6%
21,COc1cc(/C=C/C(=O)Nc2ccc(C)cc2)cc(OC)c1OC,46.8%
22,CCOc1ccc(S(=O)(=O)N2c3ccccc3CC2C)cc1 (stereo not given),52.7% (active)
23,Cc1ccc2nc(-c3ccc(NC(=O)CN(c4ccccc4C)S(C)(=O)=O)cc3)sc2c1,44.1%
24,CCCOc1ccc(C(=O)c2nc3c(n2O)CCCCC3)cc1,52% (active)

row,SMILES,inhibition
1,CNc1ccccc(-c2ccc3ccccc3n2)c1=O,39.4%
2,Cc1c(C(=O)N2CCOCC2)[nH]c2ccc(OCc3ccccc3)cc12,42.6%
3,CN1CCN(C2=C(Cl)C(=O)N(CCc3ccccc3)C2=O)CC1,47.1%
4,COc1ccc(/C=C/C(=O)Nc2ccc3c(c2)CCC3)cc1OC,86.2% (active)
5,Cc1ccc(CC(=O)Nc2ccccc2-c2ccccc2)cc1C,34.3%
6,Cc1nc2cc(-c3ccc(Cl)cc3)nn2c(C)c1CCC(=O)NC(C)c1ccc2c(c1)OCCO2 (stereo not given),49%
7,CCOC(=O)c1c(-c2cccs2)csc1NC(=O)C(C)(C)C,44.8%
8,COc1cc(/C=C/C(=O)c2ccc(Cl)s2)cc(OC)c1O,63.6% (active)
9,C=C(C)C(=O)Nc1cccc(C(C)=O)c1,38.2%
10,COc1ccc(C2NCCc3c2[nH]c2ccccc32)cc1CSc1nc2ccccc2s1 (stereo not given),50% (active)
11,CCOC(=O)C1CCCN(C2CC(=O)N(c3cccc(C(F)(F)F)c3)C2=O)C1 (stereo not given),42.8%
12,O=C(COc1ccccc1Cl)NCCC1=CCCCC1,48.4%
13,O=C(Nc1ccccc1)Nc1ccc(Br)cc1F,73.9% (active)
14,CCOC(=O)c1c(C)[nH]c(C(=O)COC(=O)c2oc3ccccc3c2C)c1C,31.9%
15,c1ccc(-c2nc3cc4ccccc4cc3[nH]2)nc1,84.5% (active)
16,Cc1ccc(NC(=O)c2cccc(S(=O)(=O)N(C)c3ccccc3)c2)cc1S(=O)(=O)N1CCOCC1,36.1%
17,O=C(O)C1C2C=CC(C2)C1C(=O)NCc1ccc(Cl)c(Cl)c1 (stereo not given),45.9%
18,CCOc1ccc(C(=O)Nc2ccc(-c3nc4ccccc4[nH]3)cc2)cc1[N+](=O)[O-],39.4%
19,O=C(NC(=O)N1CCN(c2ccc(F)cc2)CC1)c1ccccc1,53% (active)
20,COc1ccc(N=c2cc(-c3ccc(OC)cc3)oc3ccccc23)cc1,54.5% (active)
21,CCCSc1ccc2nc(-c3ccccc3)cn2c1,88.8% (active)
22,OC(CNCCc1ccc(C(F)(F)F)cc1)COc1cccc2ccccc12 (stereo not given),59.9% (active)
23,COc1ccc2c(c1)C1=NN(/C(C)=C/C(C)=O)C(c3ccc(F)cc3)C1CC2 (stereo not given),45.9%
